KDM5B inhibitor – Primary screen for KDM5B Histone Demethylases FDH-coupled qHTS; Lysine-specific demethylase 5B (Homo sapiens), Q9UGL1; KDM5B demethylase, FDH-coupled NADH fluorescence (FDH is formaldehyde dehydrogenase); Potency, µM (doses to about 57.7 µM), hits mostly inhibitors; actives 2.6% (n = 220,000); AID 1347165, 2019; active means well fitted inhibition curve with a large enough effect; further: nearly all actives have a fitted effect of over 70% in size
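Measured: NADH fluorescence change, 30 min, RT. System: KDM5BΔAP 200 nM final, H3K4me3 peptide, α-KG, Fe(II), ascorbate, NAD⁺ plus FDH, pH 7.5 HEPES. Compounds: titrated, 10 min pre-incubation with enzyme.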
Numbers stand for hits; 0 = inactive. This is one part of a sample in which hits are shown more often than they occur.

SMILES	KDM5B inhibitor
O=C(Cc1scnc1-c1cccs1)NCCc1ccccc1	0
CN1CCN(c2ccc(-c3cccc(N)c3)nn2)CC1	0
CCOc1cccc2cc(S(=O)(=O)c3cccc(Cl)c3)c(=O)oc12	0
Cc1cccc(C(=O)NCC2Cn3cccc3C(=O)N2Cc2ccccc2)c1 (stereo not given)	0
COc1cccc(Nc2ncc3c(n2)C(C)(C(=O)NC2CCN(C)CC2)CC3)c1 (stereo not given)	0
CC1(C(=O)NCc2cccnc2)CCc2cnc(NCc3ccccc3)nc21 (stereo not given)	32µM
Cc1nc2scc(CC(=O)N3CCCC3)n2c(=O)c1-c1cc(C)n(-c2ccc(C(C)C)cc2)n1	25µM
CCCS(=O)(=O)N[C@@H]1CN(c2ncccn2)C[C@H]1CN(C)C	28µM
CCOC(=O)c1cnn(-c2ncnc3sc4c(c23)CCC(C)C4)c1N (stereo not given)	0
CC1CCN(C(=O)C[C@@H]2c3nc(NC(=O)C(C)(C)C)sc3C[C@@H]3[C@](C)(CO)[C@H](O)CC[C@]32C)CC1	0
c1cc(-c2cc3c(ccn3Cc3ccncc3)c(N3CCOCC3)n2)c2cc[nH]c2c1	20µM
COc1ccccc1-c1nc(C(=O)NCc2cccnc2)n2ccccc12	89µM
CC(C)c1ccc(Nc2c(-c3ccsc3)nc3ccc(Cl)cn23)cc1	0
COCCN1CC2(CCC1=O)CCN(c1nc(C(C)C)ccc1C#N)CC2	28µM
CCC(C(=O)NC(C)(C)CC)c1ccccc1 (stereo not given)	0
CCc1noc(-c2ccn3c(CNC(=O)c4cccnc4)nnc3c2)n1	28.2µM
N#Cc1cc2c(cc1-c1cc3c(cc1C(=O)C1CC1)OCCO3)OCCO2	0
O=C(NCCC1CCCCC1)c1ccc2nccn2c1	28µM
COc1ccc(CNCc2ccco2)cc1OC	0
O=C(CCc1nc2ccccc2[nH]1)N1CCC(c2noc(-c3ccccn3)n2)C1 (stereo not given)	0
Cc1ccccc1NC(CNS(=O)(=O)c1ccccc1)c1ccccc1 (stereo not given)	0
O=C(O)CCC(=O)C1CC(=O)OC1C(=O)O (stereo not given)	0
COc1ccc(-c2ccc(=O)n(CC(=O)NCc3cccnc3)n2)c(F)c1	0
Cc1nnc(-c2cc(-c3cccc(F)c3)ccn2)n1Cc1ccccc1	0
Cc1cccc(-c2nc(Nc3ccc(C(=O)O)cc3)c3ccccc3n2)c1	0
SMILES	KDM5B inhibitor
CCCCCn1nc(C(=O)N2CCN(c3ccc(F)cc3)CC2)c2ccccc2c1=O	0
CC1CCN(C(=O)COc2ccccc2-c2noc(-c3ccccc3F)n2)CC1	0
O=C(CN1C(=O)S/C(=C\c2cccc(Cl)c2)C1=O)Nc1ccc2oc(=O)ccc2c1	0
COCCNC(=O)Cc1c[nH]c2ncc(-c3cccnc3)cc12	0
CC(C)(C)c1ccc(C(=O)Nc2c(NCc3ccccc3)c3ccccc3oc2=O)cc1	0
CC(C)Oc1nc2ccccc2nc1N1CCC(C(=O)NCc2ccccc2Cl)CC1	0
CC(=O)c1cccc(NC(=O)CN(CCc2ccccc2)S(C)(=O)=O)c1	0
CN(CCc1ccccn1)C(=O)[C@@]12CCCC[C@H]1N(C)C(=O)CC2	0
Cc1cc(CSc2ncccc2C(=O)Nc2ccnn2Cc2cccnc2)no1	0
CCCCS(=O)(=O)N[C@@H]1CN(c2ncccn2)C[C@H]1CN(C)C	32µM
COc1ccc2cc(C(=O)NC3CCN(C(=O)N4CC5CC(C4)[C@H]4CCCC(=O)N4C5)CC3)[nH]c2c1 (stereo not given in full)	28µM
COc1cc(OC)cc(C(=O)N2CCc3cn(C)c4cccc(c34)C2)c1	0
c1ccc(C2=NOC3(CCN(Cc4c[nH]c5ccccc45)CC3)C2)cc1	0
Cc1cc(NC(=O)CNc2cc(S(=O)(=O)N3CCOCC3)ccc2N2CCCC2)no1	0
CCOC(=O)c1sc(CC(=O)Nc2ccccc2C)nc1C	0
O=S(=O)(NC(c1ccccc1)c1ccccc1)c1cccs1	0
O=C1NCc2ccccc2CC12CCCN2Cc1ccc(Br)cc1 (stereo not given)	0
O=C([C@H]1C[C@H](Oc2cccnc2)CN1C(=O)NC1CCCC1)N1CCOCC1	0
CCc1ccc(C(=O)NC2CCN(c3cc(-c4cccs4)[nH]n3)CC2)cc1	0
Cc1cc(SCC(=O)Nc2ccc(Cl)cc2)nc2ccccc12	0
COc1nc2nc(CCc3ccccc3)n(C)c2cc1Nc1ccncn1	0
C#CCNC(=O)c1nc(-c2ccsc2)c2cnccn12	31.6µM
O=C(NCc1nnc2c(-c3nc(C4CC4)no3)cccn12)c1cccc(F)c1	25µM
CC(=O)N1CCN(C(C(=O)O)c2cn(CC(=O)O)c3cc(F)ccc23)CC1 (stereo not given)	0
Cc1nc(N2CCCCC2)ncc1C(=O)N[C@H]1[C@H]2CCO[C@H]2[C@@H]1N(C)C	22µM
SMILES	KDM5B inhibitor
CC(Sc1nnc(C2CC2)n1C)C(=O)Nc1ccnn1C(C)C (stereo not given)	0
Cc1noc(-c2ccn3c(CNC(=O)c4ccc(Cl)cc4)nnc3c2)n1	0
CC1(C(=O)NC2CCOCC2)CCc2cnc(Nc3ccccc3)nc21 (stereo not given)	0
COc1ccc(CN2CCc3nc(C(=O)NCc4cccc(F)c4)oc3CC2)cc1OC	0
Cn1nc(C(=O)OCc2ccc(C(C)(C)C)cc2)c2ccccc2c1=O	0
CC1(C)CC(N2CCCCC2)=CC(=NCCCN2CCOCC2)C1	0
O=C(NCCCn1ccnc1)c1ccc(C2CCCNC2)cc1 (stereo not given)	0
CCc1nc2c(c(-c3ccc(Cl)cc3)n1)CN(Cc1ccc(N(C)C)cc1)CC2	0
CCn1ncc(CN2CCCC(C(=O)N3CCN(c4ccccn4)CC3)CCNC(=O)CC2)c1C (stereo not given)	25.1µM
COc1ccc(-c2ccc3c(n2)CN(Cc2csc(C)n2)C(=O)CO3)cc1F	35.5µM
COc1cccc(C2c3c(-c4c(C)cc(C)cc4O)n[nH]c3C(=O)N2CCCO)c1 (stereo not given)	0
CC(C)c1ccc(CNC(=O)c2ccc(N3CCCC3)c(NC(=O)NCc3ccc(F)cc3)c2)cc1	0
CCN(CC)CCN1C(=O)C(O)=C(C(=O)c2sc(C)nc2C)C1c1ccc(C(=O)OC)cc1 (stereo not given)	0
C/C(=N\Nc1ccccc1)c1cccc([N+](=O)[O-])c1	0
COc1ccc(C(=O)N2N=C(c3ccco3)CC2c2ccc3nccnc3c2)cc1 (stereo not given)	0
CCCCCCn1nc(C(=O)N(C)Cc2cccc(OC)c2)c2ccccc2c1=O	0
CN(Cc1ccc(-c2ccc(Cl)cc2)o1)C(=O)CSc1nnc(C2CC2)n1CCC(N)=O	0
CC(=O)c1ccc(NC(=O)N2C[C@@H]3C[C@H](C2)c2ccc(NC(=O)CN(C)C)c(=O)n2C3)cc1	0
COc1ccc(NC(=O)C2(C)COCc3cnc(Nc4ccccc4)nc32)cn1 (stereo not given)	0
Cc1ccccc1-c1ccc2c(n1)CN(CCOc1ccccc1)C(=O)CO2	0
O=C(C1CC1)N1CCCC2(COc3ccccc3[S+](=O)([O-])N2)C1 (stereo not given)	0
N#Cc1c(N2C(=O)CC(c3ccc4c(c3)OCO4)C3=C2CCCC3=O)sc2c1CCCCC2 (stereo not given)	0
CC(C)Nc1nc(-c2ccc3c(c2)CCC(=O)N3)cs1	0
CSc1cccc(NC(=O)Cn2c(N3CCN(c4ccccc4)CC3)nc(C)cc2=O)c1	0
O=C(Nc1ccc(F)c(Cl)c1)C1CCN(C(=O)c2ccc(F)cc2)CC1	0
O=[N+]([O-])c1ccc(/C=N/Nc2cccc(Cl)c2)cc1	0
Cc1ccc(C)c(C(=O)NCC(C)C)c1	0
CCOP(=O)(OCC)c1nc(C(c2ccccc2)c2ccccc2)oc1NCc1cccnc1	0
O=C(O)C1(c2cccc(Br)c2)CCCC1	0
CC(C)NC(=O)c1ccc(Cn2ccn3nc4c(c3c2=O)CCCC4)cc1	0
